Assay results from PubChem BioAssay (NCATS).
Inconclusive results are not listed. A number with no mark means an inactive call. The source made the active and inactive calls. Calls follow the shape of the dose curve; as a rule, active = well fitted inhibition curve with a large enough effect; inconclusive = small, poorly fitted or top-dose-only effect; inactive = no such curve, though single readings can be large or run the other way.

Assay: qHTS Screen of the MIPE 4.0 Collection Against Ewings Sarcoma (EW8) (AID 1259255); also: nearly all actives have a fitted effect of over 35% in size;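 as to viability: 100% = DMSO-treated cells and 0% = medium-only wells without cells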
Conditions: EW8 Ewing sarcoma viability, CellTiter-Glo, 48 h; series mostly up to 45.8 µM; viability: at the top concentration
Text: There is a large unmet medical need for treatments for Ewing sarcoma, a pediatric sarcoma. We sought to identify compounds that inhibited Ewing sarcoma cells in vitro with the goal to then test promising drugs in two drug combinations in vitro to look for synergistic drug combinations. Promising combinations would then proceed to additional validation, including in vivo testing.
Using the NCATS developed oncology compound library called the Mechanism of Interrogation Plate (MIPE), four Ewing sarcoma cell lines were evaluated (TC32, TC71, RDES, EW8). Compounds, in a 12-point titration series, were incubated with cells for 48 hours and the read out was cell viability (CellTiter-Glo from Promega). These initial experiments were used to select appropriate concentrations of each single agent for subsequent two-drug matrix combinations such that the concentrations in the matrices would span both activity and non-activity.
Cells, in the log phase of growth, were seeded in 5 uL of RPMI plus 5% FBS, […] L-glutamine, 100 U/ml penicillin and 100 ug/ml streptomycin into 1536-well solid-bottom white tissue culture treated Greiner Bio One Plates (789173-F) using a MultiDrop Combi (Thermofisher Scientific) dispenser and a small sterile cassette. One column was media alone to be used as a :"no cells" control. The plates were then covered with sterilized stainless steel gasketed lids from Kalypsys. After allowing cells to attach for 4 hours, 23 nL of test compound or control (negative control DMSO and positive control 9.2 uM Bortezomib-final) were added from a 1536-well polypropylene compound source plate to each well using a 1536 head pin tool from Kalypsys. Cells were then incubated for 48 hours at 37C, 95% relative humidity and 5% CO2. After 48 hours, plates were removed from the incubator and 3 uL of CellTiter-Glo (Promega) was added using an Aurora Flying Reagent Dispenser Bioraptor. Plates were incubated at room temperature for 10 minutes prior to reading the luminescence on the Viewlux (PerkinElmer). The relative luciferase units are used to calculate the percent activity using the activity of DMSO in the cells and no cells columns for normalization of no inhibition and full inhibition respectively.
Potency is read from the fitted curve at half-maximal effect.

SMILES | viability | Potency
C[C@@H](N)C1CCC(C(=O)Nc2ccncc2)CC1 (stereo not given in full) | 121% | –
CC(C)c1nc(CN(C)C(=O)N[C@H](C(=O)N[C@@H](Cc2ccccc2)C[C@H](O)[C@H](Cc2ccccc2)NC(=O)OCc2cncs2)C(C)C)cs1 | – | 16.6 µM (active)
CS(=O)(=O)OCCCCOS(C)(=O)=O | 113% | –
CC(C)(S)[C@@H](N)C(=O)O | 127% | –
Nc1cccc2c1CN(C1CCC(=O)NC1=O)C2=O (stereo not given) | 121% [at 92.2 µM] | –
O=C(O)c1cc(=O)c2c(OCC(O)COc3cccc4oc(C(=O)O)cc(=O)c34)cccc2o1 | 112% | –
c1ccc2[nH]c(-c3cscn3)nc2c1 | 100% | –
Cc1cc(Cl)ccc1OCCCC(=O)NO | – | 1.05 µM (active)
O=c1cc(N2CCOCC2)oc2c(-c3ccccc3)cccc12 | – | 18.7 µM (active)
Cc1nccn1CC1CCc2c(c3ccccc3n2C)C1=O (stereo not given) | 100% | –
CCCCN(CCCC)CCC(O)c1cc2c(Cl)cc(Cl)cc2c2cc(C(F)(F)F)ccc12 (stereo not given) | 96% | –
O=C(NCC1CCCCN1)c1cc(OCC(F)(F)F)ccc1OCC(F)(F)F (stereo not given) | 90.3% | –
COCCCOc1ccnc(CS(=O)c2nc3ccccc3[nH]2)c1C (stereo not given) | 110% | –
Cc1cccc(C#Cc2ccccc2)n1 | – | 18.7 µM (active)
Cc1cc2c(s1)Nc1ccccc1N=C2N1CCN(C)CC1 | 98.7% | –
O=C1c2c(O)cc(O)cc2OC(c2ccc(O)c(O)c2)C1O (stereo not given) | 91.6% | –
Oc1ccc(OCc2ccccc2)cc1 | – | 4.18 µM (active)
Cc1cccc(-c2[nH]ncc2-c2ccc3ncccc3n2)n1 | 108% | –
C[C@]12CCC(=O)C=C1CC[C@@H]1[C@H]2[C@@H](O)C[C@@]2(C)[C@H]1CC[C@]2(O)C(=O)CO | 130% | –
O=C(NC(Cc1cc(=O)[nH]c2ccccc12)C(=O)O)c1ccc(Cl)cc1 (stereo not given) | 117% | –

SMILES | viability | Potency
CCCOc1ccc2nc(NC(=O)OC)[nH]c2c1 | – | 0.0066 µM (active)
C[Se]CCC(N)C(=O)O (stereo not given) | 100% [at 92.2 µM] | –
CNC[C@@H](O)[C@@H](O)[C@H](O)[C@H](O)CO | 116% | –
CC(S)C(=O)NCC(=O)O (stereo not given) | 132% | –
O=P(O)(O)C(O)(Cn1ccnc1)P(=O)(O)O | 129% [at 23.2 µM] | –
NNc1nncc2ccccc12 | 114% | –
O=C(c1ccccc1)c1ccc2n1CCC2C(=O)O (stereo not given) | – | 6.62 µM (active)
CN(C)C(=O)[C@H](O)[C@H](Cc1ccccc1)NC(=O)c1cc2cc(Cl)ccc2[nH]1 | – | 23.5 µM (active)
CC1=C(C(=O)O)N2C(=O)[C@@H](NC(=O)[C@H](N)C3=CCC=CC3)[C@H]2SC1 | 113% | –
CC1=C(C)C(=O)C(C(CCCCCC(=O)O)c2ccccc2)=C(C)C1=O (stereo not given) | 91.5% | –
COC(=O)N[C@H](C(=O)N[C@@H](Cc1ccccc1)[C@@H](O)CN(Cc1ccc(-c2ccccn2)cc1)NC(=O)[C@@H](NC(=O)OC)C(C)(C)C)C(C)(C)C | 97.7% | –
O=C(CS(=O)Cc1ccco1)NCC=CCOc1cc(CN2CCCCC2)ccn1 (stereo not given) | 93.7% | –
COc1ccccc1N1CCN(CCN(C(=O)C2CCCCC2)c2ccccn2)CC1 | 115% | –
O=C(O)c1cccnc1Nc1cccc(C(F)(F)F)c1 | 112% | –
Nc1cc(C(Cl)=C(Cl)Cl)c(S(N)(=O)=O)cc1S(N)(=O)=O | 102% | –
C=CCc1cc(OC)c(O)c(C(=O)NCCO)c1 | 94.7% | –
NS(=O)(=O)c1cc(C(=O)O)c(NCc2ccco2)cc1Cl | 117% | –
COc1ccc(C2(C#N)CCC(C(=O)O)CC2)cc1OC1CCCC1 (stereo not given) | 109% | –
CC(C)Oc1ccc2c(=O)c(-c3ccccc3)coc2c1 | 112% | –
Cc1c(C(=O)NN2CCCCC2)nn(-c2ccc(Cl)cc2Cl)c1-c1ccc(Cl)cc1 | – | 26.4 µM (active)
